Assay [1] deals with Paired box protein Pax-6 (Homo sapiens) (UniProt P26367). As to the kind of experiment: ATG_Pax6_CIS: Attagene CIS-FACTORIAL HepG2 Assay for human Paired Box 6 (PAX6) (AID 2282956). To be noted: HepG2 CIS-FACTORIAL PAX6 reporter transcription, RNA readout; actives raise or lower the signal. The essentials:
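DMSO-referenced bidirectional fits of reporter mRNA fluorescence; HepG2 with transient cis-promoter MRTUs, 24 h post-dose, RT-PCR plus capillary electrophoresis detection.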

A short description of assay [2]: ATG_PXRE_CIS: Attagene CIS-FACTORIAL HepG2 Assay for human Pregnane X Receptor Element (PXRE) (AID 2282957). To be noted: HepG2 Attagene CIS-FACTORIAL PXRE reporter, mRNA; actives raise or lower the signal. The essentials: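 Bidirectional activity, baselined to DMSO, derived from reporter mRNA fluorescence (RT-PCR plus capillary electrophoresis) in HepG2 cells bearing cis-promoter reporter units, 24 h exposure.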

Assay [3] can be described thus: ATG_PPRE_CIS: Attagene CIS-FACTORIAL HepG2 Assay for human Peroxisome Proliferator-activated Response Element (PPRE) (AID 2282958). To be noted: HepG2 PPRE cis-element reporter, Attagene transcription factor profiling; actives raise or lower the signal. The essentials:
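Read-out: fluorescent reporter mRNA fragments resolved by capillary electrophoresis after RT-PCR. HepG2 cells carried transiently transfected PPRE-driven cis reporter constructs and were dosed for 24 h; gain or loss of signal fitted relative to DMSO.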

Assay [4] can be described thus: ATG_RORE_CIS: Attagene CIS-FACTORIAL HepG2 Assay for human RAR-related Orphan Receptor Element (RORE) (AID 2282959). To be noted: HepG2 Attagene cis-factorial RORE reporter, mRNA; actives raise or lower the signal. The essentials:
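Readout: fluorescent reporter mRNA by RT-PCR plus capillary electrophoresis, 24 h after dosing transfected HepG2 cells. Endogenous transcription factor activity on a cis promoter element is measured. Gain or loss of signal fitted against DMSO.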

The nature of assay [5]: ATG_Sox_CIS: Attagene CIS-FACTORIAL HepG2 Assay for human SRY-box transcription factor (SOX) (AID 2282960). The settings on record: HepG2 Attagene cis-factorial SOX reporter, mRNA; actives raise or lower the signal. The essentials:
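Read-out: fluorescent RT-PCR products of SOX1-linked reporter transcripts resolved by capillary electrophoresis, fitted bidirectionally against DMSO. Transiently transfected HepG2 cells, 24 h after chemical exposure, endogenous transcription factor activity.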

In assay [6] the target is Transcription factor Sp1 (Homo sapiens) (UniProt P08047). As to the kind of experiment: ATG_Sp1_CIS: Attagene CIS-FACTORIAL HepG2 Assay for human Specificity Protein 1 (Sp1) (AID 2282961). The settings on record: HepG2 Sp1 cis-reporter transcription, actives raise or lower the signal. The essentials: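 Read-out: fluorescence of 6-FAM-labeled, HpaI-digested RT-PCR products separated by capillary electrophoresis. HepG2 cells carried transfected cis-element reporter units and were exposed to chemicals for 24 h; gain or loss of signal fitted relative to DMSO.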
Chain of Transcription factor Sp1 (Homo sapiens) (P08047 whole entry, looked up): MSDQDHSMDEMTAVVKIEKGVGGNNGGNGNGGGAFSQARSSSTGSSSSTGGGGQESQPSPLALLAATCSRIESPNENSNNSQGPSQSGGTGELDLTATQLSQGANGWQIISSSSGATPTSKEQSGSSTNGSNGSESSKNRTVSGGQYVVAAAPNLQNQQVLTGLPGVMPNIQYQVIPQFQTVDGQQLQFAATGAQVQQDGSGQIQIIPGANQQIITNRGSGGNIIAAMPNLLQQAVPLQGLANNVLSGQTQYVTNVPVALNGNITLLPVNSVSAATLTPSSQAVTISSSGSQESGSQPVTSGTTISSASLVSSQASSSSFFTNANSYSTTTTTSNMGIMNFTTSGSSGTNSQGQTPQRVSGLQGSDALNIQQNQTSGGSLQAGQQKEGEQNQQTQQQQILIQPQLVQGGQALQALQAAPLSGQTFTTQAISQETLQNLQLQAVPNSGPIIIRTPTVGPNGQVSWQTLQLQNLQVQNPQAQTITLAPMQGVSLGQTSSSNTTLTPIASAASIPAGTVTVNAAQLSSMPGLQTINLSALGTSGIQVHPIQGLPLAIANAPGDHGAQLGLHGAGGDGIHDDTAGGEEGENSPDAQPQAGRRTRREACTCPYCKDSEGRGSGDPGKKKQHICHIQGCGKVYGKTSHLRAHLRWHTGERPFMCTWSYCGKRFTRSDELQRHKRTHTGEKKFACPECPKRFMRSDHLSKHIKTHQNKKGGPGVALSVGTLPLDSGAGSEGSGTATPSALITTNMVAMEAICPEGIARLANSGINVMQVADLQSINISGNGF

Assay [7] is described as follows: ATG_SREBP_CIS: Attagene CIS-FACTORIAL HepG2 Assay for human Sterol Regulatory Element Binding (SREBP) (AID 2282962). The settings on record: HepG2 Attagene cis-factorial SREBP reporter, mRNA; actives raise or lower the signal. The essentials:
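In this cis-format assay, HepG2 liver cells express reporters controlled by promoter elements responsive to native transcription factors. Exposure lasts 24 h; reporter mRNA fluorescence from capillary electrophoresis gives the signal, fitted bidirectionally against DMSO.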

Assay [8] has as its target Signal transducer and activator of transcription 3 (Homo sapiens) (UniProt P40763). As to the kind of experiment: ATG_STAT3_CIS: Attagene CIS-FACTORIAL HepG2 Assay for human Signal Transducer and Activator of Transcription 3 (STAT3) (AID 2282963). To be noted: HepG2, Attagene cis-factorial STAT3 reporter transcription; actives raise or lower the signal. The essentials:
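HepG2, MRTU-transfected, 24 h dosing. RNA → RT → PCR → FAM label → HpaI → CE. Bidirectional fit vs DMSO.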

A short description of assay [9]: ATG_TAL_CIS: Attagene CIS-FACTORIAL HepG2 Assay for human TAL Basal Promoter (AID 2282966).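 Note: background control endpoint measuring basal TAL promoter reporter mRNA not a specific factor.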 To be noted: HepG2 Attagene cis-factorial TAL promoter reporter; actives raise or lower the signal. The essentials: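 Human hepatoma HepG2 cells, transfected with promoter-regulated reporter units, were treated 24 h. Reporter transcript levels, measured through RT-PCR and capillary electrophoresis, were fitted for gain or loss relative to DMSO.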

Assay [10] can be described thus: ATG_TGFb_CIS: Attagene CIS-FACTORIAL HepG2 Assay for human Transforming Growth Factor (TGF) (AID 2282967). To be noted: HepG2 Attagene CIS TGFb reporter, mRNA transcription; actives raise or lower the signal. The essentials:
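HepG2 cells transiently transfected with cis-promoter-driven multiplexed reporter units; 24 h compound exposure. Reporter mRNA measured by RT-PCR, 6-FAM labeling, HpaI digestion and capillary electrophoresis; bidirectional fit versus DMSO baseline.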

Assay [11] in a line: ATG_VDRE_CIS: Attagene CIS-FACTORIAL HepG2 Assay for human Vitamin D Receptor Element (VDRE) (AID 2282968). The settings on record: HepG2 VDRE cis-reporter transcription, actives raise or lower the signal. The essentials:
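Steps: transfect HepG2 with multiple reporter transcription units; dose chemicals 24 h; isolate RNA; RT-PCR; label with 6-FAM primer extension; HpaI digest; capillary electrophoresis. Curves fitted both directions against DMSO.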

Assay [12] has as its target Nuclear receptor subfamily 1 group I member 3 (Homo sapiens) (UniProt Q14994). Nature of the assay: ATG_CAR_TRANS: Attagene TRANS-FACTORIAL HepG2 Assay for human Constitutive Androstane Receptor (CAR) (AID 2282969; active = hit-call score of the fitted dose curve at least 0.9, where 1 is the maximum;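 note: activators raise reporter mRNA above DMSO so AC50 marks induction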). To be noted: HepG2 Attagene TRANS-FACTORIAL CAR reporter. The essentials:
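Steps: transient transfection of HepG2 with multiple GAL4-UAS reporter units; 24 h compound incubation; RNA isolation, RT-PCR, 6-FAM primer extension, HpaI digest; capillary electrophoresis. Gain-of-signal relative to DMSO negative control.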

The target in assay [13] is Estrogen receptor (Homo sapiens) (UniProt P03372). Nature of the assay: ATG_ERa_TRANS: Attagene TRANS-FACTORIAL HepG2 Assay for human Estrogen Receptor alpha (ERa) (AID 2282970; active = hit-call score of the fitted dose curve at least 0.9, where 1 is the maximum). The settings on record: HepG2 Attagene TRANS ERa GAL4 reporter, mRNA. The essentials:
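Signal derives from fluorescence of labelled reporter PCR fragments separated by capillary electrophoresis. HepG2 cells transiently carrying multiple GAL4-UAS reporter units were treated 24 hours, and induction above DMSO baseline was fitted as activity.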

Assay [14] deals with X-box-binding protein 1 (Homo sapiens) (UniProt P17861). As to the kind of experiment: ATG_Xbp1_CIS: Attagene CIS-FACTORIAL HepG2 Assay for human X-box Binding Protein 1 (XBP1) (AID 2282972). The settings on record: HepG2 XBP1 cis-element reporter, Attagene multiplex; actives raise or lower the signal. The essentials:
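Changes in reporter transcript abundance, read by RT-PCR and capillary electrophoresis, reflect endogenous transcription factor activity. Transfected HepG2 cells received compound for 24 hours; DMSO defined baseline for bidirectional analysis.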

A short description of assay [15]: ATG_M_19_TRANS: Attagene TRANS-FACTORIAL HepG2 Assay for M19 Transcription Factor (Internal Marker) (AID 2282974; active = hit-call score of the fitted dose curve at least 0.9, where 1 is the maximum). To be noted: HepG2 Attagene TRANS-FACTORIAL M19 internal marker reporter. The essentials: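 24 h chemical exposure of transiently transfected HepG2 (MRTU library). RNA → oligo(dT) RT → PCR → 6-FAM labelling → HpaI cut → CE fluorescence. Positive-direction fit vs DMSO baseline; background internal-marker readout.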

Assay [16] is described as follows: ATG_TA_CIS: Attagene CIS-FACTORIAL HepG2 Assay for human TA Basal Promoter (AID 2282964). The settings on record: HepG2 Attagene CIS-factorial TA basal promoter reporter; actives raise or lower the signal. The essentials:
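HepG2 cells transiently transfected with multiplexed cis-promoter reporter units, dosed 24 h. Reporter mRNA measured by RT-PCR, 6-FAM labelling, HpaI digestion and capillary electrophoresis; bidirectional fit versus DMSO baseline, serving as background control.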

The target in assay [17] is Steroid hormone receptor ERR1 (Homo sapiens) (UniProt P11474). As to the kind of experiment: ATG_ERRa_TRANS: Attagene TRANS-FACTORIAL HepG2 Assay for human Estrogen-Related Receptor alpha (ERRa) (AID 2282971; active = hit-call score of the fitted dose curve at least 0.9, where 1 is the maximum). To be noted: HepG2 Attagene TRANS reporter, ERRa transactivation. The essentials:
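Signal gain relative to DMSO for an ERRa-Gal4 chimeric receptor, read as reporter mRNA by RT-PCR/capillary electrophoresis. Human HepG2 liver cells, transient multiplex reporter transfection, 24 h chemical exposure.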

The nature of assay [18]: ATG_GAL4_TRANS: Attagene TRANS-FACTORIAL HepG2 Assay for GAL4 (Internal Marker) (AID 2282976; active = hit-call score of the fitted dose curve at least 0.9, where 1 is the maximum). To be noted: HepG2 Attagene TRANS GAL4 internal marker reporter. The essentials: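 Liver HepG2 line bearing multiplexed GAL4-UAS reporter constructs; 24 h chemical treatment. Transcripts were quantified as fluorescent fragments on capillary electrophoresis after RT-PCR and HpaI cut, with activity fitted upward from DMSO.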

Assay [19] has as its target Estrogen-related receptor gamma (Homo sapiens) (UniProt P62508). Nature of the assay: ATG_ERRg_TRANS: Attagene TRANS-FACTORIAL HepG2 Assay for human Estrogen-Related Receptor gamma (ERRg) (AID 2282977; active = hit-call score of the fitted dose curve at least 0.9, where 1 is the maximum;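 note: hits increase reporter signal over DMSO so potencies reflect activators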). The settings on record: HepG2 Attagene TRANS reporter, ERRg transactivation. The essentials: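 Exogenous NR-Gal4 chimera activity measured as reporter transcript induction after 24 h in transiently transfected HepG2 cells. RNA reverse-transcribed, PCR-amplified, 6-FAM-labelled and resolved by capillary electrophoresis; increase over DMSO baseline.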

Results on four compounds are retold here after PubChem BioAssay (EPA / NIEHS).

In general, AC50 refers to the concentration giving half of the maximal activity seen.

Inconclusive results are not listed. Calls of active or inactive are those of the source. Rule for the calls, unless noted: active = hit-call score of the fitted dose curve at least 0.9, where 1 is the maximum; inactive = score below 0.9.

Chain of Paired box protein Pax-6 (Homo sapiens) (P26367 whole entry, looked up): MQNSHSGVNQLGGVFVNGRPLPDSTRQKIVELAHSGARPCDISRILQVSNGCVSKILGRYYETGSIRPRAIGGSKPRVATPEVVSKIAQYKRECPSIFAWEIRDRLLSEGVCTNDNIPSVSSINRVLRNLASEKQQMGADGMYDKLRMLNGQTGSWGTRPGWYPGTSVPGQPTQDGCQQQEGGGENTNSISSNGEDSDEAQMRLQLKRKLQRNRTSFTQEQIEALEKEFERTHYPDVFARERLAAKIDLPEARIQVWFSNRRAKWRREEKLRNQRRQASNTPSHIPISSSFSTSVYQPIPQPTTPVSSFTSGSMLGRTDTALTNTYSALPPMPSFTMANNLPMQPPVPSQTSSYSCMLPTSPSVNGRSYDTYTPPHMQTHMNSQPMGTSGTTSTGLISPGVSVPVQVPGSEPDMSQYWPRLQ
Chain of Signal transducer and activator of transcription 3 (Homo sapiens) (P40763 whole entry, looked up): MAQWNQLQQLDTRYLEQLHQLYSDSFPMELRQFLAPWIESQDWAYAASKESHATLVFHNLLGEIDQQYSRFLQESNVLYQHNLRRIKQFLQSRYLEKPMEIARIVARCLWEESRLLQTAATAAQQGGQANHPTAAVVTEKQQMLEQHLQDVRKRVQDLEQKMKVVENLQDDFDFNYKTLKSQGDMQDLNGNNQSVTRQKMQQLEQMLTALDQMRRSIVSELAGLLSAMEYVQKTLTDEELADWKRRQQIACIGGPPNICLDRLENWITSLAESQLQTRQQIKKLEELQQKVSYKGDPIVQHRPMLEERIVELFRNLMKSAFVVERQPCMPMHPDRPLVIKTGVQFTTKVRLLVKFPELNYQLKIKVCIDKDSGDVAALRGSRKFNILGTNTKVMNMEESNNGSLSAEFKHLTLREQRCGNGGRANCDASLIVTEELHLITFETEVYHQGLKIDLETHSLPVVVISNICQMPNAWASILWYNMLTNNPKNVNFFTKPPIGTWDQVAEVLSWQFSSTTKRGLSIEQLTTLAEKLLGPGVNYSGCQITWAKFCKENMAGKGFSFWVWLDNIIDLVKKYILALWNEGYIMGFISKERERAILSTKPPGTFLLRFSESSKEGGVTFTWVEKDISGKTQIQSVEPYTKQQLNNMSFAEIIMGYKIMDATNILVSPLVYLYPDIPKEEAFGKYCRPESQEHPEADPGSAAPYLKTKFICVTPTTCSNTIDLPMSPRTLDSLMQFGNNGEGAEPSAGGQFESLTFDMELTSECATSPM
Chain of X-box-binding protein 1 (Homo sapiens) (P17861 whole entry, looked up): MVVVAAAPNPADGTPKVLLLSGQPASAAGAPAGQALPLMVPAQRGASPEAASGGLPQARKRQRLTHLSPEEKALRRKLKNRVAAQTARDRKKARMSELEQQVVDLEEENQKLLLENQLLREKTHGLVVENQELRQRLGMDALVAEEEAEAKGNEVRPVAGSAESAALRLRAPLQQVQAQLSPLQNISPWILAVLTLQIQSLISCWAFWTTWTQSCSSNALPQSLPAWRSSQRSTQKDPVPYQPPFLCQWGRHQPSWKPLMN
Chain of Estrogen receptor (Homo sapiens) (P03372 whole entry, looked up, the tested form may be a part): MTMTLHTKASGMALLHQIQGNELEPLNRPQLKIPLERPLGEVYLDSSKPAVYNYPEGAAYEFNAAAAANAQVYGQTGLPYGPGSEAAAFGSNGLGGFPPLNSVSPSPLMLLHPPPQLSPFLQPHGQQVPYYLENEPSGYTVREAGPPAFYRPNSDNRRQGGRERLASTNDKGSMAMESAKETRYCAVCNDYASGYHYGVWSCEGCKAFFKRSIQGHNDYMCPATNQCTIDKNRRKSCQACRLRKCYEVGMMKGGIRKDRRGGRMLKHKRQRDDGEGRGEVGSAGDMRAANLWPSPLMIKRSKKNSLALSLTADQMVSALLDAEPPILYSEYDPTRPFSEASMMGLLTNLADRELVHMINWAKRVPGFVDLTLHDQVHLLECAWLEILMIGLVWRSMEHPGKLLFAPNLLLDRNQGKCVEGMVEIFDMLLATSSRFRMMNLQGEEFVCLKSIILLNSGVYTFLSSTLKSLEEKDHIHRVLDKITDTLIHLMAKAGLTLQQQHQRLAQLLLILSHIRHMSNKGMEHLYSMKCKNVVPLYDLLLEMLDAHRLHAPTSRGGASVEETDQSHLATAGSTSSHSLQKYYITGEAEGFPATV
Chain of Estrogen-related receptor gamma (Homo sapiens) (P62508 whole entry, looked up, the tested form may be a part): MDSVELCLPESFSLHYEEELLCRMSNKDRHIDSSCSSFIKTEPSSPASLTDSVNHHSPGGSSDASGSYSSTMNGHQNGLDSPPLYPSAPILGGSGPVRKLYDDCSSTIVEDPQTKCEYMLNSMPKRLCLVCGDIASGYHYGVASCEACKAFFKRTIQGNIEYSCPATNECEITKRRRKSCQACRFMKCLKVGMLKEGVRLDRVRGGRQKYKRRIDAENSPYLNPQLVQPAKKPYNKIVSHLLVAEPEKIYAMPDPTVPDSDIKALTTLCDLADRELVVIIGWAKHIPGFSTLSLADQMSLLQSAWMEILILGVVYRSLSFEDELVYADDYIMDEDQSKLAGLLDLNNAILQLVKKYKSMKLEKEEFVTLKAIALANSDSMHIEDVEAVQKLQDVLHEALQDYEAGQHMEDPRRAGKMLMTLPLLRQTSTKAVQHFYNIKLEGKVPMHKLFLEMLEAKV
Chain of Steroid hormone receptor ERR1 (Homo sapiens) (P11474 whole entry, looked up, the tested form may be a part): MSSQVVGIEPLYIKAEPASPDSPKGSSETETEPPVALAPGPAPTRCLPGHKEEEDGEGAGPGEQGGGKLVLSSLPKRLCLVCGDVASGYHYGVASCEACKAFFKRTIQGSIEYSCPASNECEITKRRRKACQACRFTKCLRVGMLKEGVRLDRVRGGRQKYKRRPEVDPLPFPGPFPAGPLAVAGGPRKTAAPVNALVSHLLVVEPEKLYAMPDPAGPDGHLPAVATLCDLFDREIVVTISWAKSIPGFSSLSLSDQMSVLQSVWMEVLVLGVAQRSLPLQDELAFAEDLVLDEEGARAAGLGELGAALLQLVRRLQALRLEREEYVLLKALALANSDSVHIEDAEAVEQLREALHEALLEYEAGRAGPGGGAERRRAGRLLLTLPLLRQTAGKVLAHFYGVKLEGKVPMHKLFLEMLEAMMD
Chain of Nuclear receptor subfamily 1 group I member 3 (Homo sapiens) (Q14994 whole entry, looked up, the tested form may be a part): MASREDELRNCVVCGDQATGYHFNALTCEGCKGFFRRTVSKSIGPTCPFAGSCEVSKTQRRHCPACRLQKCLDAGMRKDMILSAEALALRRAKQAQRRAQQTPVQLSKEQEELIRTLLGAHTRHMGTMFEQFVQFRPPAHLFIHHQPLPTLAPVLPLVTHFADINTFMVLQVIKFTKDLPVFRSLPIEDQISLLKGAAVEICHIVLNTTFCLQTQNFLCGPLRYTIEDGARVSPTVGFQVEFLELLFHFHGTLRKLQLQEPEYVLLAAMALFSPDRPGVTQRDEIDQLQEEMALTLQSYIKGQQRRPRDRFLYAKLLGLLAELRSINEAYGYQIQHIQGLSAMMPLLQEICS

As for `CCCCCCCCCCCCCOP(=O)(O)O`, the compound was classed as inactive in [1], in [3], in assay [4], in [5], in assay [6] and in [7]. Moreover, the call in [8], in assay [9], in assay [10], in assay [11], in assay [12] and in assay [13] was inactive. Besides, the result in assay [14] and in assay [15] was inactive. Further, in [2], the AC50 was 7.54 µM (active).
For `CCCCCCCCCCc1ccccc1`, the outcome in assay [1], in [2], in [3], in [4], in [5] and in assay [6] was inactive. The call in assay [7], in assay [8], in assay [16], in [9], in [11] and in assay [13] was inactive. Also, the compound was classed as inactive in assay [17], in assay [14], in assay [18] and in assay [19].
As for `CN(C)CCCN(C)C`, the compound was classed as inactive in assay [1], in assay [2], in assay [3], in assay [4], in [5] and in assay [6]. Moreover, the result in assay [7], in assay [8], in [9], in assay [10], in assay [11] and in assay [13] was inactive. Further, the result in assay [14], in [15] and in [18] was inactive.
For `O=[N+]([O-])c1ccc(CO)cc1`, the call in assay [1], in assay [3], in assay [4], in assay [5], in assay [6] and in assay [7] was inactive. Besides, the compound was classed as inactive in assay [8], in [16], in assay [9], in [10], in assay [11] and in assay [13]. Moreover, the result in assay [14] and in [18] was inactive. In addition, in assay [2], the AC50 was 5.54 µM (active).
